Measured values as given in PubChem BioAssay (NCI).
Values joined by “and” are separate entries in the source; they are usually repeats but may differ in a detail not shown here. Identical values can stand only once. Compounds without any hit were thinned out: in the full panel of roughly 79,000, 15% have a hit. The source holds several records for some structures; these can differ, active in one and inactive in another. Active and inactive are the calls of the source. Rule as the data show it: active = growth inhibition above about 70%; inactive = the rest.

Assays:
[1] = NCI Yeast Anticancer Drug Screen. Data for the rad50 strain (AID 155);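 also: 0% = growth of vehicle-only cultures of the same strain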; details: S. cerevisiae rad50 strain growth inhibition, stronger effect = higher value
Procedure, shortened: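 Relative growth inhibition (compound vs vehicle) was measured in yeast with a defined repair-gene alteration.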

[2] = NCI Yeast Anticancer Drug Screen. Data for the mec2-1 strain (AID 157); details: S. cerevisiae mec2-1 strain, stronger effect = higher value
Procedure, shortened: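 Readout is yeast growth inhibition, normalised to vehicle-treated controls, in the mec2-1 strain exposed to compound.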

[3] = NCI Yeast Anticancer Drug Screen. Data for the sgs1 mgt1 strain (AID 161);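 also: 0% = growth of cultures given vehicle only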; details: S. cerevisiae sgs1 mgt1 strain, stronger effect = higher value
Procedure, shortened: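 This yeast growth screen uses a strain with defined DNA-repair lesions; compound-treated growth is compared with vehicle-treated growth.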

[4] = NCI Yeast Anticancer Drug Screen. Data for the cln2 rad14 strain (AID 165);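 also: 0% = growth equal to vehicle treated cultures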; details: S. cerevisiae cln2 rad14 strain, stronger effect = higher value
Procedure, shortened: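 Relative to vehicle controls, growth inhibition of compound-treated cln2 rad14 yeast was recorded.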

[5] = NCI Yeast Anticancer Drug Screen. Data for the bub3 strain (AID 167); details: S. cerevisiae bub3 mutant strain, stronger effect = higher value
Procedure, shortened: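 Screening used yeast with an engineered genetic alteration affecting cell cycle control. Compound-exposed cultures were compared with vehicle cultures, and reduced growth was taken as inhibition.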

[6] = NCI Yeast Anticancer Drug Screen. Data for the mlh1 rad18 strain (AID 175); details: S. cerevisiae mlh1 rad18 strain growth inhibition, stronger effect = higher value
Procedure, shortened: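 Test agents were incubated with a yeast strain of defined genotype (DNA damage repair defect). Inhibition of growth was derived by comparison with vehicle-exposed cultures.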

[7] = at 5.0 µM (retest, dose inferred, filed as 0.5)
[8] = at 50.0 µM (retest, dose inferred, filed as 5.0)

What does the source list for CCCCCCCCCCCC[N+](C)(C)C?
growth inhibition [1, 7]: -9% (inactive) and -3% (inactive) and 12% (inactive); growth inhibition [1, 8]: 98% (active) and 96% (active) and 99% (active); growth inhibition ([1]; at 50.0 µM): 49.9% (inactive) and 80.2% (active) and 39.5% (inactive); growth inhibition [2, 7]: -3% (inactive) and 0% (inactive) and 22% (inactive); growth inhibition [2, 8]: 99% (active) and 98% (active) and 100% (active); growth inhibition ([2]; at 50.0 µM): 53.3% (inactive) and 89.5% (active) and 92.2% (active); growth inhibition [3, 7]: -8% (inactive) and -3% (inactive) and 49% (inactive); growth inhibition [3, 8]: 98% (active) and 97% (active) and 99% (active); growth inhibition ([3]; at 50.0 µM): 49% (inactive) and 92.5% (active) and 48.6% (inactive); growth inhibition [4, 7]: 3% (inactive) and -1% (inactive) and 2% (inactive); growth inhibition [4, 8]: 97% (active) and 96% (active) and 99% (active); growth inhibition ([4]; at 50.0 µM): 71.8% (active) and -21.6% (inactive) and 66.2% (inactive); growth inhibition [5, 7]: 14% (inactive) and 9% (inactive) and 18% (inactive); growth inhibition [5, 8]: 95% (active) and 98% (active) and 100% (active); growth inhibition ([5]; at 50.0 µM): 57.2% (inactive) and 82.1% (active) and 97.2% (active); growth inhibition [6, 7]: -4% (inactive) and -5% (inactive) and 4% (inactive); growth inhibition [6, 8]: 96% (active) and 95% (active) and 99% (active); growth inhibition ([6]; at 50.0 µM): 83.3% (active) and 91% (active) and 80.5% (active)

With Nc1ccccc1SSc1ccccc1N as the compound, how does the growth inhibition [1, 7] read?
The growth inhibition was 27% (inactive) and 9% (inactive) and 56% (inactive).

And the growth inhibition [1, 8]?
The growth inhibition was 99% (active) and -9% (inactive).

What about the growth inhibition ([1]; at 50.0 µM) of the same compound?
The growth inhibition was 99.4% (active) and 99% (active) and 99.3% (active).

What about the growth inhibition [2, 7] of the same compound?
Its growth inhibition is 80% (active) and 18% (inactive) and 29% (inactive).

And the growth inhibition [2, 8]?
The growth inhibition was 99% (active) and 0% (inactive).

What about the growth inhibition ([2]; at 50.0 µM) of the same compound?
The growth inhibition was 99.5% (active) and 99.1% (active).

What about the growth inhibition [3, 7] of the same compound?
The growth inhibition was 67% (inactive) and 13% (inactive) and 41% (inactive).

And the growth inhibition [3, 8]?
The growth inhibition was 99% (active) and 12% (inactive).

And the growth inhibition ([3]; at 50.0 µM)?
The growth inhibition was 99.3% (active).

What about the growth inhibition [4, 7] of the same compound?
Its growth inhibition is 17% (inactive) and 4% (inactive) and 13% (inactive).

What about the growth inhibition [4, 8] of the same compound?
The growth inhibition was 99% (active) and 5% (inactive).

What about the growth inhibition ([4]; at 50.0 µM) of the same compound?
Its growth inhibition is 99.2% (active) and 98.8% (active).

And the growth inhibition [5, 7]?
The growth inhibition was 87% (active) and 13% (inactive) and 89% (active).

What about the growth inhibition [5, 8] of the same compound?
The growth inhibition was 99% (active) and 28% (inactive).

What about the growth inhibition ([5]; at 50.0 µM) of the same compound?
The growth inhibition was 98.3% (active) and 99.1% (active).

And the growth inhibition [6, 7]?
The growth inhibition was 80% (active) and 17% (inactive) and 46% (inactive).

What about the growth inhibition [6, 8] of the same compound?
The growth inhibition was 99% (active) and 7% (inactive).

And the growth inhibition ([6]; at 50.0 µM)?
The growth inhibition was 99.3% (active) and 99% (active).
